From ChEMBL document CHEMBL1961873, “Compounds: GSK PKIS; Assays: Nanosyn kinase panel” (2012) come the findings set out here.

Structures are written as SMILES.

For orientation: inhibition means the relative decrease from the control value, in per cent.

In assay [1] the target is Tyrosine-protein kinase receptor UFO (Homo sapiens) (UniProt P30530). The note with it: at 1 µM.
Assay [2] addresses Tyrosine-protein kinase Blk (Homo sapiens) (UniProt P51451). The note with it: at 0.1 µM.
Assay [3] shares this target. The settings on record: at 1 µM.
Assay [4] addresses T1, Cytoplasmic tyrosine-protein kinase BMX (Homo sapiens) (UniProt P51813).
T1 sequence (whole entry): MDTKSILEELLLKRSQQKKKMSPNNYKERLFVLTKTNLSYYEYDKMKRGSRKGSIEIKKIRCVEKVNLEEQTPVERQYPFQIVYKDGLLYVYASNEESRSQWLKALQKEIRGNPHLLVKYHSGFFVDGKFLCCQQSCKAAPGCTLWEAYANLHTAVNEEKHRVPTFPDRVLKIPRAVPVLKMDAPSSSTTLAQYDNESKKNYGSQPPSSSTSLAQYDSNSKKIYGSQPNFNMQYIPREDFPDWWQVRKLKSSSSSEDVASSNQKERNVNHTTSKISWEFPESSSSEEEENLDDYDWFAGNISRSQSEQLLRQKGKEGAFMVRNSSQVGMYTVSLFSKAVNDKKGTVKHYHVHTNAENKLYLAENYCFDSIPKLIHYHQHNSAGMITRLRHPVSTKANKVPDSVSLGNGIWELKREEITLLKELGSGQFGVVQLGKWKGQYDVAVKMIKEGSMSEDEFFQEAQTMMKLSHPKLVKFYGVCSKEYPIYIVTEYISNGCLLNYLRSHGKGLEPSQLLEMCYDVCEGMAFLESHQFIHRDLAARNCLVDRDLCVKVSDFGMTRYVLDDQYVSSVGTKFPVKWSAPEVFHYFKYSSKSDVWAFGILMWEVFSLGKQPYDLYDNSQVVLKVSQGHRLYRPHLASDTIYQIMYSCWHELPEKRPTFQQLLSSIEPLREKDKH
The note with it: at 0.1 µM.

Assay [5] deals with T1, Cytoplasmic tyrosine-protein kinase BMX (Homo sapiens). The settings on record: at 1 µM.
The target of assay [6] is Protein-tyrosine kinase 6 (Homo sapiens) (UniProt Q13882). The settings on record: at 0.1 µM.
The target is the same in assay [7]. The note with it: at 1 µM.
Assay [8] addresses Tyrosine-protein kinase BTK (Homo sapiens) (UniProt Q06187). The note with it: at 0.1 µM.
Assay [9] has the same target. The settings on record: at 1 µM.
The target of assay [10] is Tyrosine-protein kinase CSK (Homo sapiens) (UniProt P41240). The settings on record: at 0.1 µM.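 Note: value given is the averaged percent inhibition of CSK kinase activity, from the GSK PKIS kinase inhibitor set screening panel.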
Sequence of Tyrosine-protein kinase CSK (Homo sapiens) (P41240 2-450 limits assumed): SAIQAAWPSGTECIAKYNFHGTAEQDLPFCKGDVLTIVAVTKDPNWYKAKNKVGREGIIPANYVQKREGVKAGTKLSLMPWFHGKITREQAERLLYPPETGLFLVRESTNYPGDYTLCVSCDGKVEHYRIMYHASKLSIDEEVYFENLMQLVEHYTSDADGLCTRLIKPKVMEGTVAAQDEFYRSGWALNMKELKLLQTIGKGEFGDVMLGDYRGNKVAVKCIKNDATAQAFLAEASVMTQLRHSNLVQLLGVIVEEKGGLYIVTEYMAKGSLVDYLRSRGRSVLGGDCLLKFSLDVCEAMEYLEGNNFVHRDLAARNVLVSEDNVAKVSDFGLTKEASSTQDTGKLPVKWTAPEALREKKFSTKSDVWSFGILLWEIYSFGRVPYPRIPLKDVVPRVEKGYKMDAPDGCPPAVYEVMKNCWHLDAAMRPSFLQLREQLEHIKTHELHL

Sequence of Tyrosine-protein kinase BTK (Homo sapiens) (Q06187 whole entry): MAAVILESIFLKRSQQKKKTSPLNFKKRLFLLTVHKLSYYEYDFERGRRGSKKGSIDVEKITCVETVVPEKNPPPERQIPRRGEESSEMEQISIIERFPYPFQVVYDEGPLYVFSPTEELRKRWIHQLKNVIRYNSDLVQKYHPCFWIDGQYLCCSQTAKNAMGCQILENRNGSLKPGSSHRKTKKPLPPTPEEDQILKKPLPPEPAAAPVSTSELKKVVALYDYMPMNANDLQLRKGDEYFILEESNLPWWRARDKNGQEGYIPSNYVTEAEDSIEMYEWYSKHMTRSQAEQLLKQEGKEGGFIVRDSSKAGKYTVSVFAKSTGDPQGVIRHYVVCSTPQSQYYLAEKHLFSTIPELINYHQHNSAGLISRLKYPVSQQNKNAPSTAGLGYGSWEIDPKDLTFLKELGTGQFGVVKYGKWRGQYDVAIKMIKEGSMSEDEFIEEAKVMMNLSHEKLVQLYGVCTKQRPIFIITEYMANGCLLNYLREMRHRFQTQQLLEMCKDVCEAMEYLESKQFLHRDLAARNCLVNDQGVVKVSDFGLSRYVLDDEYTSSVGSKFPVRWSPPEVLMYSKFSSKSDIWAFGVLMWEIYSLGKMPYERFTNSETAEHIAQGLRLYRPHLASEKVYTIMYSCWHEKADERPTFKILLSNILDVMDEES
Sequence of Protein-tyrosine kinase 6 (Homo sapiens) (Q13882 whole entry, looked up): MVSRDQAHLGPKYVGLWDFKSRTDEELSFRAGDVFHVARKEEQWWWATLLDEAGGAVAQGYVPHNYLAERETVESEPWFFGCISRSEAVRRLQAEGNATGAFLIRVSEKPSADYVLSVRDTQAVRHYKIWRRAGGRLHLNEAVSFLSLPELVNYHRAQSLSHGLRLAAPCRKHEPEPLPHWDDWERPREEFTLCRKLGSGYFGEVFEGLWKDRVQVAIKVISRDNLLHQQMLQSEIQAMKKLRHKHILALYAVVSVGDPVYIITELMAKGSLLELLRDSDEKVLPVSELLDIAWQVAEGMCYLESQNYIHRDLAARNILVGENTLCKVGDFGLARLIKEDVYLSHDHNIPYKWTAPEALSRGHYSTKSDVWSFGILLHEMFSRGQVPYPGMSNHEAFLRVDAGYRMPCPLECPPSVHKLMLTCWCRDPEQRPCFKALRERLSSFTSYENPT
Sequence of Tyrosine-protein kinase receptor UFO (Homo sapiens) (P30530 whole entry): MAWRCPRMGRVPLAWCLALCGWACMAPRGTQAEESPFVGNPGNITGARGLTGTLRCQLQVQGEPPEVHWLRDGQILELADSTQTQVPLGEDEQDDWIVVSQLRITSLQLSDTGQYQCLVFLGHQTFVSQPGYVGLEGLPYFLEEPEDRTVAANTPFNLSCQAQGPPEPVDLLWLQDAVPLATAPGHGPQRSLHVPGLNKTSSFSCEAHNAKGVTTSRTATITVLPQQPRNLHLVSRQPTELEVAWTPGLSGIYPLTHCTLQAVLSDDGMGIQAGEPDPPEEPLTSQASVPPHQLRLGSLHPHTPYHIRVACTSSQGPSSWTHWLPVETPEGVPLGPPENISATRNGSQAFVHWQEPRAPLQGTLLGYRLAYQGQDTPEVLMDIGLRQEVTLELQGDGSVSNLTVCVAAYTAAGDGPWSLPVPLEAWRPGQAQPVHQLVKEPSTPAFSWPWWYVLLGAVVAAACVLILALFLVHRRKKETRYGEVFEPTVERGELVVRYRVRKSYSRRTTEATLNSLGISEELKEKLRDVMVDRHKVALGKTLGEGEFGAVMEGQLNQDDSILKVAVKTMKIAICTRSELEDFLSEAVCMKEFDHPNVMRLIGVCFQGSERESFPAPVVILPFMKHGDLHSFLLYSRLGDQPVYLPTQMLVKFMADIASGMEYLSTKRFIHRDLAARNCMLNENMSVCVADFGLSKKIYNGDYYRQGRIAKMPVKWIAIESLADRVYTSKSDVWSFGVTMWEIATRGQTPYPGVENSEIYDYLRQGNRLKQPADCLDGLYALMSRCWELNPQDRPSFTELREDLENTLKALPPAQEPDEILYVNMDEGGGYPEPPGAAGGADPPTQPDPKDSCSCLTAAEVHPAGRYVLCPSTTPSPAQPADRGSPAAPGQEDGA
Sequence of Tyrosine-protein kinase Blk (Homo sapiens) (P51451 2-505 limits assumed): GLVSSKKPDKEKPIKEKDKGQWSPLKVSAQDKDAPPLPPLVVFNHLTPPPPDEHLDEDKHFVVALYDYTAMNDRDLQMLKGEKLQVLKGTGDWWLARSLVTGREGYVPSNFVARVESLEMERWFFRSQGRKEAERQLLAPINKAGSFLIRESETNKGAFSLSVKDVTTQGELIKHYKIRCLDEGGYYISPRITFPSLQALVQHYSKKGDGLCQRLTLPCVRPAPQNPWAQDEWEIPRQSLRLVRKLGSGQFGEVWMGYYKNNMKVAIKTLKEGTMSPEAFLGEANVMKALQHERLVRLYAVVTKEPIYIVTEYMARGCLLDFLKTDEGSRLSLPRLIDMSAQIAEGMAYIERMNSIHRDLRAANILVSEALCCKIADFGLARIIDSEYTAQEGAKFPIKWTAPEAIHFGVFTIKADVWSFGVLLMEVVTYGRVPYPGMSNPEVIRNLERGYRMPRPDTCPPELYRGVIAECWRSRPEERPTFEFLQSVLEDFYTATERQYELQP

In the case of `CCc1nn2ncccc2c1-c1ccnc(NC2CC2)n1`, the inhibition in [1] is -2.77%; in assay [2], 1.77%; in assay [3], 3.32%; in assay [4] it was 3.6%; in assay [5], 5.18%; in assay [6], -0.52%. Also, the inhibition amounted to 1.65% in [7], 0.24% in assay [8], 0.76% in [9] and 0.85% in assay [10].

`CCNC(=O)O[C@H]1CN[C@H](C#Cc2cc3ncnc(Nc4ccc(OCc5cccc(F)c5)c(Cl)c4)c3s2)C1`: the inhibition is -3.57% in assay [1]; 2.3% in assay [2]; 2.43% in [3]; -0.06% in [4]; 2.73% in assay [5]; 3.17% in assay [6]. In addition, the inhibition turned out to be 5.56% in [7], 1.15% in assay [8], 1.29% in assay [9] and 5.58% in assay [10].

`CS(=O)(=O)CCNCc1coc(-c2ccc3ncnc(Nc4ccc(OCc5ccccc5)cc4)c3c2)c1`: the inhibition in assay [1] was 0.06%; in assay [2], 2.9%; in assay [3] it was 11.5%; in assay [4] it was 4.64%; in assay [5], 6.49%; in assay [6] it was -1.1%. The inhibition in [7] was 10.9%; in assay [8], -0.04%; in assay [9] it was 2.66%; in assay [10] it was 0.42%.

Regarding `Cc1cccc2c1NC(=O)/C2=N\Nc1ccc(S(N)(=O)=O)cc1`, the inhibition was -0.34% in assay [1]; 1.72% in assay [2]; 5.96% in assay [3]; -0.08% in assay [4]; 2.79% in [5]; 0.03% in assay [6]. Also, the inhibition in assay [7] was 1.67%; in [8], 1.48%; in assay [9], 1.48%; in assay [10], 3.78%.

Consider `COC(=O)Nc1nc2ccc(Oc3ccc(NC(=O)Nc4cccc(Cl)c4)cc3)cc2[nH]1`, for which the inhibition turned out to be 6.96% in assay [1]; 0.1% in assay [2]; 1.79% in assay [3]; 1.98% in assay [4]; 1.28% in [5]; 0.55% in [6]. Further, the inhibition in assay [7] is -0.38%; in assay [8] it was 0.06%; in [9], -0.37%; in assay [10] it was 1.23%.

For `CCOc1ccc2c(-c3ccnc(Nc4cccc(C(F)(F)F)c4)n3)cnn2n1`, the inhibition in assay [1] was -0.78%; in assay [2], 2.21%; in assay [3] it was 3.22%; in [4], 3.34%; in [5], 1.94%; in assay [6], -0.32%. Besides, the inhibition amounted to 0.97% in [7], 0.07% in assay [8], 1.18% in assay [9] and 1.57% in assay [10].

With `CCn1c(-c2nonc2N)nc2c(C#CC(C)(C)O)nc(OC[C@H](N)c3ccccc3)cc21`, the inhibition was -3% in assay [1]; 3.73% in [2]; 2.85% in [3]; 3.88% in [4]; 5.18% in assay [5]; 2.66% in [6]. Moreover, the inhibition in assay [7] was 2.72%; in assay [8] it was 0.09%; in assay [9], 0.56%; in assay [10] it was -1.53%.

As to `CS(=O)(=O)CCNCc1ccc(-c2ccc3ncnc(Nc4ccc(OCc5ccccc5)c(C(F)(F)F)c4)c3c2)o1`, the inhibition in assay [1] was -6.09%; in [2] it was 3.53%; in assay [3], 4.36%; in assay [4], 2.52%; in [5], 1.86%; in assay [6], 3.06%. Besides, the inhibition was 3.52% in assay [7], 1.47% in [8], 1.16% in assay [9] and 0.54% in assay [10].

For the compound `Cc1cccc(Nc2ncc(-c3ccccc3)o2)c1`, the inhibition in assay [1] is -3.9%; in assay [2], 3.13%; in [3], 6.39%; in assay [4], 4.13%; in assay [5], 6.25%; in [6], 2.06%. Besides, the inhibition was 0.15% in [7], 0.69% in [8], 1.31% in assay [9] and 1.12% in assay [10].

Consider `CNC(=O)c1cncc(/C=C/c2ccccc2Cl)c1`, for which the inhibition in assay [1] was -0.52%; in [2], 3.84%; in assay [3], 4.55%; in assay [4], 1.47%; in [5], 8.42%; in assay [6] it was 0.17%. In addition, the inhibition was 10% in [7], 1.39% in [8], 2.01% in assay [9] and 0.04% in assay [10].

Take `COc1ccc(-c2nn3ncccc3c2-c2ccnc(Nc3ccc4c(c3)OCCO4)n2)cc1`: the inhibition came out at 8.45% in assay [1]; 5.51% in assay [2]; 39.5% in [3]; 0.12% in [4]; 8.65% in [5]; 12% in [6]. In addition, the inhibition is 67.5% in [7], 0.65% in assay [8], 3.53% in [9] and -0.27% in assay [10].

Take `FC(F)(F)c1cccc(-c2nn3ncccc3c2-c2ccnc(Nc3ccc4c(c3)OCCO4)n2)c1`: the inhibition is -1.04% in assay [1]; 4.81% in assay [2]; 45.5% in [3]; 7.84% in [4]; 29.9% in [5]; 4.61% in assay [6]. Besides, the inhibition is 28.5% in [7], -0.12% in assay [8], 2.88% in assay [9] and 5.73% in assay [10].

In the case of `Nc1ncc(-c2cccc(S(N)(=O)=O)c2)c2scc(-c3ccc(F)c(Cl)c3)c12`, the inhibition was -2.44% in assay [1]; 5.6% in assay [2]; 28.2% in assay [3]; 14.5% in assay [4]; 56.5% in [5]; 7.08% in assay [6]. In addition, the inhibition in assay [7] turned out to be 47.5%; in [8], 3.15%; in assay [9], 25.1%; in [10] it was 23.1%.

In the case of `COc1cc(N2CCN(C(C)C)CC2)ccc1Nc1nc(Nc2ccc(F)cc2C(N)=O)c2cc[nH]c2n1`, the inhibition worked out at 42.4% in [1]; 1.9% in assay [2]; 3.73% in [3]; 1.88% in assay [4]; 5.02% in assay [5]; 4.84% in [6]. Besides, the inhibition is 31.2% in assay [7], -0.63% in [8], -0.07% in [9] and 1.42% in assay [10].

On to `COc1ccc2[nH]c3c4[nH]c5ccc(OC)cc5c4c4c(c3c2c1)C(=O)NC4=O`, for which the inhibition is 40% in assay [1]; 6.14% in assay [2]; 36.5% in assay [3]; -2.69% in assay [4]; 16.6% in assay [5]; 6.37% in [6]. For the same compound, the inhibition in assay [7] was 19.6%; in assay [8], 0.07%; in assay [9], 8.32%; in assay [10], 4.3%.

For `COc1ccc(-c2cc(-c3c[nH]nc3-c3ccccn3)ccn2)cc1`, the inhibition was -5.64% in [1]; 4.09% in [2]; 3.9% in assay [3]; -1.41% in assay [4]; 5.27% in assay [5]; 6.49% in assay [6]. Moreover, the inhibition in assay [7] turned out to be 7.25%; in assay [8], 2.09%; in assay [9], 1.28%; in [10] it was 7.77%.
